# According to PubChem BioAssay AID720690 (Broad Institute, 2013):
# Measured potencies and affinities stand elsewhere. Activity calls are given as the source filed them.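 Rule for the calls: active = every repeat run showing a signal drop whose fitted half-maximal concentration is at most twice the top tested concentration; inconclusive = repeat runs disagree, or flat partial drop, or poor fit; inactive = the rest.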
# Assay: general mammalian cell viability loss – activator set, cherry-pick, cytotoxicity control for miR-122 modulator project, dose response (AID 720690);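 note: 0% = neutral control wells and -100% = MG132 cytotoxic control wells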
# Details: HEK293T viability, CellTiter-Glo luminescence, 48 h; series mostly up to 26 µM; activity change, negative = cytotoxicity: at the top concentration
row,Compound,"activity change, negative = cytotoxicity"
1,Oc1ccc(-c2nc(-c3ccc(O)c(O)c3)cs2)cc1,-10.1% (inactive)
2,CO[C@H]1CN(C)C(=O)c2cc(NC(=O)c3cccc(Oc4ccccc4)c3)ccc2OC[C@@H](C)NC[C@H]1C,-5.78% (inactive)
3,O=C(COc1ccccc1F)N1CCc2ccccc2C1,0.158% (inactive)
4,Cc1nn(C)cc1NC(=O)C[C@H]1CC[C@@H]2[C@H](COc3ccc(NC(=O)Nc4cccc(Cl)c4)cc3C(=O)N2C)O1,3.12% (inactive)
5,CC(=O)N1[C@H](CNC(=O)C2CC2)[C@H](c2ccc(-c3cccc(F)c3)cc2)[C@@H]1CO,-11.7% (inactive)
6,CNC(=O)C[C@H]1CC[C@H]2[C@@H](COc3ccc(NC(=O)C4CC4)cc3C(=O)N2C)O1,-11.1% (inactive)
7,CC(=O)Nc1ccc(-c2cc(-c3ccc(NC(C)=O)cc3)nc(-c3ccc(NC(C)=O)cc3)n2)cc1,23.2% (inactive)
8,CNC(=O)C[C@H]1CC[C@@H]2[C@@H](COc3ccc(NC(=O)C(C)C)cc3C(=O)N2C)O1,-10.1% [at 23.5 µM] (inactive)
9,Cc1c(CC(=O)NCCCC(=O)O)c(=O)oc2cc3occ(-c4ccccc4)c3cc12,3.83% (inactive)
10,COc1cccc(CNC(=O)C[C@@H]2CC[C@H]3[C@H](COc4ccc(NS(=O)(=O)c5ccccc5F)cc4C(=O)N3C)O2)c1,-13.5% (inactive)
11,COC(=O)C[C@H]1CC[C@@H]2[C@@H](COc3ccc(NC(=O)Nc4cccc(F)c4)cc3C(=O)N2C)O1,-5.97% (inactive)
12,CC(C)C(=O)Nc1ccc2c(c1)C(=O)N(C)[C@@H]1CC[C@@H](CC(=O)NCC3CC3)O[C@H]1CO2,-13.5% (inactive)
13,CCCNC(=O)C[C@H]1CC[C@@H]2[C@@H](COc3ccc(NC(=O)c4ccc(C(F)(F)F)cc4)cc3C(=O)N2C)O1,-43.4% (inactive)
